Structures are written as SMILES. Records with an inconclusive call do not appear. Values without a mark were called inactive. Calls of active or inactive are those of the source. Calls come from the whole dose curve; as a rule, active = well fitted inhibition curve with a large enough effect; inconclusive = small, poorly fitted or top-dose-only effect; inactive = no such curve, though single readings can be large or run the other way. Square brackets hold non-standard residues; d marks the D form. Peptide text beside a SMILES is read from it. Hyp = O=C(O)[CH]1C[CH](O)CN1; Phe(ol) = N[CH](CO)Cc1ccccc1; Iva = CC[C](C)(N)C(=O)O; Aib = CC(C)(N)C(=O)O
Potency is the fitted concentration of half-maximal effect.

The experiment has as its target Retinaldehyde dehydrogenase 3 (Homo sapiens) (UniProt P47895). In words: qHTS for Inhibitors of the Aldehyde Dehydrogenase Family (ALDH1A3) Primary screen (AID 2061315).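 For activity change, negative = inhibition: plate controls were DMSO vehicle for no effect and reference inhibitor for full effect.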 As to conditions: ALDH inhibition qHTS; series mostly up to 56 µM; activity change, negative = inhibition: at the top concentration.
For `Cc1cc(C(=O)N2Cc3cnn(C)c3Nc3ccccc32)ccc1CNC(=O)N1CCN(Cc2cc(O)cc(O)c2)CC1`, the “activity change, negative = inhibition” value was -7.69%.
For the compound `CCC1CC2C(C)=CC3CCCCC3C2(C)C2(OC(=O)C(C)(O)OC2=O)O1` (stereo not drawn), the “activity change, negative = inhibition” value was -4.74%.
Still for that read-out and setting: the result for `CC(C)(C)NC(=O)[C@@H]1CN(Cc2cccnc2)CCN1C[C@@H](O)C[C@@H](Cc1ccccc1)C(=O)N[C@H]1c2ccccc2C[C@H]1O` reads -6.57%; that for `Cc1ccccc1C(=O)Nc1ccc(C(=O)N2CCC[C@@H](O)c3cc(Cl)ccc32)c(C)c1`, 15.6%.
Still for that read-out and setting: the result for `COc1ccc2c(c1)C(C(=O)N(Cc1ccc(N(C)C)cc1)c1ccc(C(C)C)cc1)CCC2` (stereo not drawn) reads -6.44%; that for `CC1OC(OC2C(O)C(OC3CCC4(C)C(CCC5(C)C4CC=C4C6CC(C)(COC7OC(CO)C(O)C(O)C7O)CC(O)C6(C)CCC45C)C3(C)C)OC(C(=O)O)C2O)C(O)C(O)C1OC1OCC(O)C(O)C1O` (stereo not drawn), -4.88% [at 16.9 µM].
On the same count and under the same terms, the result for `CC1=C2C(=O)C=C(CO)C2C2OC(=O)C(CS(=O)(=O)O)C2C(OC(=O)Cc2ccc(O)cc2)C1` (stereo not drawn) reads 6.59% [at 28 µM]; that for `CCOc1nc2cccc(C(=O)O)c2n1Cc1ccc(-c2ccccc2-c2nn[nH]n2)cc1`, -4.27%.
`CCCCCOC(=O)Nc1nc(=O)n(C2O[C@H](C)[C@@H](O)[C@H]2O)cc1F` (stereo partly drawn): the “activity change, negative = inhibition” value was -10.5%.
On the same count and under the same terms, the result for `COC(=O)C1=COC(OC2OC(CO)C(O)C(O)C2O)C2C(C)C(OC(C)=O)C(OC(=O)c3ccccc3)C12` (stereo not drawn) reads -10.7% [at 28 µM]; that for `CCCCS(=O)(=O)N[C@@H](Cc1ccc(OCCCCC2CCNCC2)cc1)C(=O)O`, -15.5%; that for `CCC(C)(NC(=O)C(CCC(N)=O)NC(=O)C1CC(O)CN1C(=O)C(C)(C)NC(=O)C(C)(C)NC(=O)C(CC(C)C)NC(=O)CNC(=O)C(NC(=O)C(C)(C)NC(=O)C(C)(C)NC(=O)C(C)(C)NC(=O)C(Cc1ccccc1)NC(C)=O)C(C)C)C(=O)N1CC(O)CC1C(=O)NC(C)(C)C(=O)NC(CO)Cc1ccccc1` (stereo not drawn) (Ac-F[Aib][Aib][Aib]VGL[Aib][Aib][Hyp]Q[Iva][Hyp][Aib][Phe(ol)]; configuration not given here), 11.2% [at 11.2 µM].
In the case of `CC1C=CC2CCCCC2C1CCC1CC(O)CC(=O)O1` (stereo not drawn), the “activity change, negative = inhibition” value is 16.8%.
The same measure, in the same setting: next, `CC(=O)O[C@@H]1[C@@H](O)[C@H](C)O[C@@H](O[C@H]2[C@@H]3C=CO[C@@H](O[C@@H]4O[C@H](CO)[C@@H](O)[C@H](O)[C@H]4O)[C@@H]3[C@@]3(CO)O[C@@H]23)[C@@H]1OC(=O)/C=C/c1ccccc1`: 0% [at 16.9 µM]; `Cc1cc(C)c(NC(=O)N(Cc2ccc3c(c2)Cc2ccccc2-3)C2CCCCCC2)c(C)c1`: -19%.
Still for that read-out and setting: the result for `CCN1CCN(Cc2ccc(NC(=O)c3ccc(C)c(Oc4ccnc5[nH]ccc45)c3)cc2C(F)(F)F)CC1` reads -3.98%.
Still for that read-out and setting: the result for `CC1(C)CCC2(C(=O)OC3OCC(O)C(O)C3O)CCC3(C)C(=CCC4C5(C)CC(O)C(OC6OC(COC7OCC(O)C(O)C7O)C(O)C(O)C6O)C(C)(C)C5CCC43C)C2C1` (stereo not drawn) reads 4.36% [at 16.9 µM]; that for `CC1(C)CC[C@@]2(C(=O)O[C@@H]3O[C@H](CO)[C@@H](O)[C@H](O)[C@H]3O)C(C1)C1=CCC3[C@@]4(C)CC[C@@H](O[C@@H]5O[C@H](C(=O)O)[C@@H](O[C@@H]6OC[C@@H](O)[C@H](O)[C@H]6O)[C@H](O[C@@H]6OC[C@](O)(CO)[C@H]6O)[C@H]5O)C(C)(C)C4CC[C@@]3(C)[C@]1(C)C[C@H]2O` (stereo partly drawn), -6.49% [at 16.9 µM].
Turning to `NC(=O)[C@H]1CCCCc2c1[nH]c1ccc(Cl)cc21`, the “activity change, negative = inhibition” value is -11% [at 28 µM].
Still for that read-out and setting: next, `C=C1CC[C@@H]2[C@](C)(CO)[C@H](O)CC[C@@]2(C)[C@@H]1C/C=C1/C(=O)OC[C@@H]1O`: -0.968%; `CC(NC(=O)c1ccccc1N)C(=O)O` (stereo not drawn): -1.53%; `CC(C)C(C#N)O[C@@H]1O[C@H](CO[C@@H]2OC[C@](O)(CO)[C@H]2O)[C@@H](O)[C@H](O)[C@H]1O` (stereo partly drawn): 3.31%.
On to `CC1(C)C2CC(OC3OC(COC4OCC(O)(CO)C4O)C(O)C(O)C3O)C1(C)CC2O` (stereo not drawn), for which the “activity change, negative = inhibition” value is 6.67% [at 28 µM].
Same read-out and setting: next, `C=C1CCC2C(C)(C(=O)O)CCCC2(C)C1CCC1=CCOC1=O` (stereo not drawn): -6.54%; `CC(C)(C)c1ccc(C(=O)Nc2cn3cc(-n4ccnc4)ccc3n2)cc1`: 15.3%.
On to `OCC1OC(Oc2cc(O)cc(/C=C/c3ccc(O)cc3)c2)C(O)C(O)C1O` (stereo not drawn), for which the Potency was 3.55 µM (active).
Turning to `Cc1cc(Nc2nc(NC(C)c3ncc(F)cn3)ncc2Cl)n[nH]1` (stereo not drawn), the “activity change, negative = inhibition” value is 5.27%.
For the compound `C[C@@H]1O[C@@H](O[C@@H]2[C@@H](O)[C@H](O[C@H]3[C@H](O[C@H]4CC[C@@]5(C)C(CC[C@]6(C)C5CC=C5[C@@H]7CC(C)(C)CC[C@]7(C(=O)O[C@@H]7O[C@H](CO)[C@@H](O)[C@H](O)[C@H]7O[C@@H]7O[C@@H](C)[C@H](O[C@@H]8O[C@@H](C)[C@H](O)[C@@H](O)[C@H]8O)[C@@H](O)[C@H]7O)CC[C@]56C)[C@@]4(C)CO)O[C@H](C(=O)O)[C@@H](O)[C@@H]3O)O[C@H](CO)[C@H]2O)[C@H](O)[C@H](O)[C@H]1O` (stereo partly drawn), the activity change, negative = inhibition was -3.36% [at 11.2 µM].

Values taken from PubChem BioAssay (NCATS).
